TbPYK inhibitor = T. brucei pyruvate kinase inhibition; TbPYK enzyme, Kinase-Glo Plus ATP luminescence, 45 min; Potency, µM (top dose mostly 76.8 µM), inactives show top-dose activity, negative = inhibition, most hits filed as inhibitors; Q57TT1; AID 624173; 0.12% of 410,000 active; note: potency is the fitted concentration of half-maximal effect; nearly all actives have a fitted effect of over 50% in size
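Luminescence from Kinase-Glo Plus, added after a 45-minute room-temperature reaction, served as the end-point read-out. The enzyme and substrate were preincubated with compound before ADP (130 uM final) initiated turnover. Concentration-effect curves came from normalized qHTS data.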
Sm TGR inh = inhibitors of Schistosoma mansoni thioredoxin glutathione reductase; Q962Y6; purified TGR, DTNB reduction, TNB absorbance 405 nm; Potency, µM (top dose mostly 114 µM), for inactives: at the highest dose activity change, negative = inhibition, usual class: inhibitors; 3% of 360,000 active; note: potency is the fitted concentration of half-maximal effect; nearly all actives have a fitted effect of over 60% in size
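TGR 20 nM + NADPH 100 uM (dispensed conc.), cpd preinc 15 min RT; start with NADPH (500 uM addition) then DTNB (15 mM addition). Kinetic TNB absorbance, 405 nm filter. Four-parameter Hill fit across titration.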
FMDV antiviral = foot and mouth disease virus antiviral activity; FMDV antiviral cell-based qHTS; Potency, µM (titrated, usually from 57.9 µM), without a hit: at the top dose activity change, negative = inhibition, actives largely listed as inhibitors; 1.2% of 410,000 active; AID 1159524; calls by dose curve; tested in HEK293T cells; note: read-out not given here; potency is the fitted concentration of half-maximal effect; nearly all actives have a fitted effect of over 45% in size
RE007 growth inh = less growth of the S. pombe RE007 Vpr strain; S. pombe RE007 Vpr strain, BacTiter-Glo ATP luminescence, 24 h; Potency, µM (highest dose often 92.2 µM), for inactives: at the top dose activity change, negative = less growth, most hits filed as inhibitors; 0.21% of 360,000 active; active = well fitted falling curve with a large enough effect; inconclusive = small, poorly fitted or top-dose-only effect; inactive = no such curve, though single readings can be large or run the other way; note: potency is the fitted concentration of half-maximal effect; nearly all actives have a fitted effect of over 50% in size
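Fission yeast strain RE007, carrying one chromosomally integrated HIV-1 vpr copy, was seeded at OD 0.01 in PMG+AL medium with 23 nL pinned compound. After 24 h at 30 °C and 99% humidity, viability was read by BacTiter-Glo luminescence.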
FBPA Giardia inh = blocks Giardia fructose-bisphosphate aldolase activity; A8B2U2; 0.71% of 290,000 active; Potency, µM (doses to about 59.6 µM), inactives show top-dose activity, negative = inhibition, actives largely listed as inhibitors; AID 2451; purified Giardia FBPA; note: potency is the fitted concentration of half-maximal effect; nearly all actives have a fitted effect of over 55% in size
Target sequence (A8B2U2 whole entry, looked up): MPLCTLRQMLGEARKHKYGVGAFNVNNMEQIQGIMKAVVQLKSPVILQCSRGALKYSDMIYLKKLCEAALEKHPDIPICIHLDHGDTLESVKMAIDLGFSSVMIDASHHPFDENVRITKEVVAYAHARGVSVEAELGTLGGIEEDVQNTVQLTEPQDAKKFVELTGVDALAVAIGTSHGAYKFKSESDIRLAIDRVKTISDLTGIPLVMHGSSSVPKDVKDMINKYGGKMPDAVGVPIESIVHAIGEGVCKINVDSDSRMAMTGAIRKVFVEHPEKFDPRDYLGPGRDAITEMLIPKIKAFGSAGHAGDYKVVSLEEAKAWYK
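Giardia FBPA (40 nM reagent) was preincubated 10 min at RT with compound (up to 57.5 uM final), then substrate plus GAPDH/TPI/NAD/arsenate coupling system with diaphorase/resazurin was added; resorufin fluorescence (525/598 nm) was read after 20 min.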
HCMV antiviral = human cytomegalovirus inhibition | activity change, negative = inhibition, % at 57.5 µM | 4.5% of 410,000 active | HFF cells, HCMV-luciferase reporter, 72 h; stronger effect = lower value; in the data active = activity change below about -60%; inconclusive = no clear call, values can overlap the other calls; inactive = above about -39%
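Two compound doses tested in HFFs infected with HCMV-luciferase, MOI 1 PFU/cell, 72 h at 37C. Lysate luminescence read with OneGlo; data normalized against buffer-only and 10uM Salinomycin inhibitor controls.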
* marks the source's active call; other numbers are inactive results; ? = inconclusive; . = no result given; + = active, no number; ! = a repeat was not active; [ ] = remark or other dose. The list is not random: actives were taken first. Their share in the collection is about 7.7%. Unless noted, calls come from the whole dose curve; as a rule, active = well fitted curve in the direction sought with a large enough effect; inconclusive = small, poorly fitted or top-dose-only effect, or another doubt; inactive = no such curve, though single readings can be large; an effect the other way counts as inactive or inconclusive. % is set by controls: 0 for no effect and ±100 for the full control effect.

SMILES | TbPYK inhibitor | Sm TGR inh | FMDV antiviral | RE007 growth inh | FBPA Giardia inh | HCMV antiviral
Cc1ccc(Nc2nc(N)nc(CN3CCN(c4ccccc4)CC3)n2)cc1Cl | 8% | -2% | -9% | -6% | 4% | 2
Cc1ccc(S(=O)(=O)c2nc(Nc3ccccc3)sc2Cl)cc1 | -14% | -20% | ? | 0% | -1% | -74*
COc1ccc(Oc2coc3c(CN(C)C)c(O)ccc3c2=O)cc1 | -2% | -27% | 26% | -12% | -8% | 5
CCN(C(=O)CSc1nc2ccccc2n1CC(=O)NCc1ccc(OC)cc1)c1ccccc1 | 1% | 0% | 12% | . | . | -19
CCOC(=O)C(C)Oc1cccc2c(=O)n(CC(=O)NCCc3ccccc3)ccc12 (stereo unspecified) | 0% | 10% | -17% | -2% | 5% | 0
c1ccc(C[n+]2cccc3c4ccccc4ccc32)cc1 | 5% | -7% | ? | ? | -1% | -94*
COc1ccc(NC(=O)C2CCCN2S(=O)(=O)c2ccc3nc(-c4ccccc4)[nH]c3c2)cc1 (stereo unspecified) | 3% | 10% | -30% | . | . | 18
COc1ccc(N2C(=O)CC(SCC(=O)O)C2=O)cc1 (stereo unspecified) | 3% | -8% | 2% | 9% | 7% | 65
CCOC(=O)c1ccc(NC(=O)c2c(C)oc3nc(C)nc(N4CCCC4)c23)cc1 | -7% | 2% | -8% | . | . | 77
CC(=O)c1cc(-c2ccccc2)n(CC(=O)N2CCC(C)CC2)c1C | 9% | -2% | 11% | 7% | 3% | 35
CCCNC(=O)N1CCN(S(=O)(=O)c2ccc3c(ccn3C)c2)CC1 | -12% | 1% | 2% | . | . | -9
Nc1ccccc1NC(=O)OCc1ccccc1 | . | . | . | . | . | -15
Cc1cccc(C(=O)N2CCc3cc(CNC(=O)c4ccnn4C)ccc32)c1 | -4% | 4% | 20µM* | . | . | 4
CCc1nnc(NS(=O)(=O)c2ccc(NC(=O)c3ccccc3OC)cc2)s1 | 0% | 8% | 13% | 11% | -5% | +
COc1ccc(Nc2ncc(C(=O)N3CCN(c4ccc(F)cc4)CC3)c3ccccc23)cc1 | -9% | 4% | ? | 9% | -1% | -105*!
COc1ccc(C(=O)/C=C/c2ccccc2)c(OC)c1 | -1% | 7% | -17% | -14% | -15% | -68*
O=C(N/C=C/c1ccco1)NCc1ccccc1 | -37% | 25µM* | -7% | 13% | -10% | -29
COc1ccc2c(c1)C(=NN)c1cc(OC)ccc1-2 | -16% | 1% | 0% | -8% | . | -87*
CC(=O)Nc1ccc(NC(=O)COC(=O)C2(c3ccc(Cl)cc3)CCCC2)cc1 | 6% | 1% | 28µM* | 5% | 0% | ?
Cc1nnc(Nc2ccc3c(c2)OCO3)c2ccccc12 | 0% | -35% | 40% | 0% | -25% | -91*
COc1cc(-c2nc3cnccn3c2Nc2ccc(C)cc2)ccc1O | 0% | 25% | -16% | -8% | -5% | 84
O=C1OC/C(=C(/O)c2ccc(Cl)cc2)C1=O | 7% | 16µM* | 5% | -5% | 10% | -26
Cc1ccc(S(=O)(=O)NC(CCCNC(=O)OCc2ccccc2)C(=O)O)cc1 (stereo unspecified) | . | . | . | . | . | -37
COc1ccccc1-c1nnc(Nc2nc3c(OC)cccc3s2)o1 | 2% | 3% | -12% | 1% | ? | -76*
CC(C)/C=C1\CCc2c([nH]c3ccccc23)C1=O | 2% | 13% | 25% | -25% | -3% | -70*
SMILES | TbPYK inhibitor | Sm TGR inh | FMDV antiviral | RE007 growth inh | FBPA Giardia inh | HCMV antiviral
Cc1ccc(S(=O)(=O)N/N=C\c2ccc([N+](=O)[O-])o2)cc1C | -11% | -2% | 2% | -12% | . | 13
CCOc1ccc(N(CC)S(=O)(=O)c2cc(Br)cc3c2N(C(C)=O)C(C)C3)cc1 (stereo unspecified) | 3% | 3% | 11µM* | . | . | -63*
O=[N+]([O-])c1ccc(S(=O)(=O)CC(CN2CCCCC2)N2CCCCC2)cc1 (stereo unspecified) | 1% | 7.9µM* | 18µM* | 0% | 1% | -25
Cc1[nH]c(=O)[nH]c(=O)c1CCSSCCc1c(C)[nH]c(=O)[nH]c1=O | . | . | . | . | . | 17
CCCC1Cc2nc(Cl)c(C#N)cc2CO1 (stereo unspecified) | -4% | 40µM* | -6% | -1% | -1% | -20
Cc1cc(C)n(CCc2nc3c4ccccc4nc(N4CCN(c5ccccc5)CC4)n3n2)n1 | -1% | 0% | -3% | . | . | 4
COc1ccccc1NS(=O)(=O)c1cccc(NC(=O)Nc2cccc(Cl)c2)c1 | -6% | -4% | ? | 9% | 0% | -95*
CCCCC1=CC2=C(c3ccco3)C(=O)C(C)(OC(=O)c3ccc(OC)cc3)C(=O)C2=CN1CC(C)C (stereo unspecified) | -3% | 14µM* | -18% | -3% | ? | 12
O=[N+]([O-])c1ccc(S(=O)(=O)CC(CN2CCOCC2)N2CCOCC2)cc1 (stereo unspecified) | -1% | ? | 6% | 3% | -4% | -102*
Cc1ccccc1OCC(=O)N/N=C/c1ccc([N+](=O)[O-])o1 | 1% | ? | ? | 16% | -4% | -86*
CN(C)c1ccc(-c2ccc3ncnc(-n4ccnc4)c3c2)cc1 | . | . | -2% | . | -12% | .
Oc1c(Cl)cc(Cl)cc1C=Nc1cc(C(F)(F)F)ccc1N1CCc2ccccc2C1 | ? | -22% | -30% | . | ? | -100*
Cc1cc(C)c(Cn2c(CCNC(=O)c3ccco3)nc3ccccc32)c(C)c1 | -2% | 0% | -29% | . | . | -17
CCC(=O)N1CC(=O)N2[C@H](C1)[C@@H](c1ccc(Br)cc1)[C@@H]2CO | . | . | . | . | . | 18
CC(C)c1nn2c(=O)cc(COC(=O)c3ccccc3NC(=O)C3CCCCC3)nc2s1 | -7% | -1% | 15% | . | . | -5
CCOc1ccccc1CNCc1c(C(=O)O)n(Cc2ccccc2)c2cc(OC)ccc12 | -1% | -3% | 17% | . | . | 14
